The record followed here is PubChem BioAssay AID1021 (Emory University Molecular Libraries Screening Center, 2008).

Several values for one entry are separate records, joined by “and”; a condition that tells them apart may be missing. Equal entries are not always repeated. Among all 220,000 compounds or so, about 2,100 (0.95%) were called active.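 Rule for the calls: active = compounds that cut the binding signal by more than half at the single screening dose; inactive = the rest.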 The list comes from a sample in which actives are over-represented; it also holds similar structures and randomly drawn compounds.

The target in the experiment is Induced myeloid leukemia cell differentiation protein Mcl-1 (Homo sapiens) (UniProt Q07820). Put plainly: Mcl-1/Bid binding inhibitors, primary screen, biochemical, TR-FRET, 1536-well (AID 1021).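 Note: His-tagged Mcl-1 with europium anti-His antibody binding Bid BH3 peptide; 0% = Mcl-1 plus peptide wells and 100% = peptide-only wells.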 The note with it: TR-FRET Mcl-1/Bid-Dy647 peptide binding, at 21.7 µM, active compounds read high.
Chain of Induced myeloid leukemia cell differentiation protein Mcl-1 (Homo sapiens) (Q07820 whole entry, looked up): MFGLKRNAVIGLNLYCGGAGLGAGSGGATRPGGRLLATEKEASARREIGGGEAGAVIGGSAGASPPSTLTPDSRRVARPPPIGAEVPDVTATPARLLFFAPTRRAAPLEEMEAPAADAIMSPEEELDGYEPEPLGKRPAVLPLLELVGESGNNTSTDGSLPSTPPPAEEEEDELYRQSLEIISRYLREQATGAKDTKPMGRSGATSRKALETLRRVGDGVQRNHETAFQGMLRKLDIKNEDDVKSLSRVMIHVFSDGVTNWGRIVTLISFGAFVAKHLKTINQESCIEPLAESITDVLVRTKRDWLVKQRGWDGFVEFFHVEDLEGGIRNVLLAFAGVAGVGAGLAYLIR
As to `COc1ccc2[nH]c(=S)cc(C)c2c1`, the inhibition is -43.7% (inactive). Turning to `O=C(Cn1nnc(-c2ccccc2)n1)N/N=C/c1ccc(-c2ccc(Cl)cc2)o1`, the inhibition was 61% (active). For the compound `CC(Sc1nnc2c(n1)C1CCC2(C)C1(C)C)C(=O)Nc1ccccc1` (stereo not given), the inhibition was 66.7% (active).

As to `CC/S(CC1CC1(Cl)Cl)=N\S(=O)(=O)c1ccc(C)cc1` (stereo not given), the inhibition is -4.99% (inactive). Take `CCN1C(=O)/C(=C2/Sc3ccccc3N2CCCS(=O)(=O)O)SC1=S`: the inhibition was -30.2% (inactive) and -29.9% (inactive).

Consider `O=c1[nH]nc(SCCS(=O)(=O)c2ccc(F)cc2)n1-c1ccccc1C(F)(F)F`, for which the inhibition is -37.5% (inactive).

Take `O=C(CCCl)Nc1ccc(S(=O)(=O)NCc2ccco2)cc1`: the inhibition is -69.5% (inactive). In the case of `O=C(Nc1ccccc1)c1ccc2c(c1)OCO2`, the inhibition is 1.56% (inactive). With `Cc1ccsc1/C=C1\SC(N2CCOCC2)=NC1=O`, the inhibition was -15.9% (inactive). Take `CCCCCC(=O)Nc1ccc(-c2cn3cccnc3n2)cc1`: the inhibition is -4.56% (inactive).

On to `O=C(C[n+]1ccc2c(c1)nnn2-c1ccccc1)c1ccc(Cl)cc1`, for which the inhibition is -1.27% (inactive).

On to `NS(=O)(=O)c1cccc(NC(=O)COC(=O)/C=C/c2ccco2)c1`, for which the inhibition was -10.4% (inactive). For `Cc1ccc(-c2noc(CSc3nnnn3-c3ccccc3)n2)cc1`, the inhibition is 0.82% (inactive).

Turning to `CCN1C(=O)/C(=c2\s/c(=C3\Sc4ccccc4N3C)c(=O)n2C)N(C)C1=S`, the inhibition is 79.2% (active). Regarding `Cc1ccc(Nc2cc(=O)n(C3CCCCC3)c(=O)[nH]2)cc1C`, the inhibition was 94.6% (active). `CCc1ccnc(NS(=O)(=O)c2ccc3c(c2)OCCO3)c1`: the inhibition was -5.34% (inactive).

`CCCCCOc1ccc(CSC2=NCCN2)cc1[N+](=O)[O-]`: the inhibition is -26.2% (inactive). The figure for `O=C(OCc1nc2ccccc2[nH]1)C1CCCCC1` is -17.4% (inactive).

Consider `CCn1c(COc2ccccc2)nnc1SCC(=O)NCc1ccco1`, for which the inhibition is -25.4% (inactive). For the compound `C/C(=N\Nc1cccc(C(=O)O)c1)c1ccc2c(c1)Nc1ccccc1S2`, the inhibition is 92% (active). For the compound `COc1ccccc1NC(=O)/C=C/C(=O)O`, the inhibition was -31.9% (inactive). Take `COc1ccc2[nH]c3c(=O)n(Cc4ccco4)cnc3c2c1`: the inhibition is 72.9% (active). On to `Cc1nn(-c2ccccc2)c2c1C(c1cccc([N+](=O)[O-])c1)N(c1ccccc1)C(=O)N2` (stereo not given), for which the inhibition was -12.3% (inactive).

On to `O=[N+]([O-])c1cccc(-c2nnc3c4ccccc4c4ccccc4n23)c1`, for which the inhibition is 52.9% (active). Regarding `O=C(O/N=C(/c1ccccc1)c1ccncc1)c1ccccc1[N+](=O)[O-]`, the inhibition was -11.8% (inactive).
